The list is not random: actives were taken first. Their share in the collection is about 1.4%.
Giardia FBPA inh = inhibitors of Giardia lamblia fructose-1,6-bisphosphate aldolase; AID 2451; A8B2U2; purified Giardia FBPA; Potency, µM (top dose mostly 59.6 µM), for the others: at the top dose activity, negative = inhibition, hits mostly inhibitors; hit rate 0.71% among 290,000; further: nearly all actives have a fitted effect of over 55% in size
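Giardia FBPA (40 nM reagent) was preincubated 10 min at RT with compound (up to 57.5 uM final), then substrate plus GAPDH/TPI/NAD/arsenate coupling system with diaphorase/resazurin was added; resorufin fluorescence (525/598 nm) was read after 20 min.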
LmPK inhibitor = blocks Leishmania mexicana pyruvate kinase activity; Q27686; purified LmPK, Kinase-Glo ATP luminescence, 1 h; Potency, µM (titrated, usually from 57.5 µM), for the others: top-dose activity change, negative = inhibition, hits mostly inhibitors; hit rate 0.37% among 290,000; AID 1721
Target sequence (Q27686 whole entry, looked up): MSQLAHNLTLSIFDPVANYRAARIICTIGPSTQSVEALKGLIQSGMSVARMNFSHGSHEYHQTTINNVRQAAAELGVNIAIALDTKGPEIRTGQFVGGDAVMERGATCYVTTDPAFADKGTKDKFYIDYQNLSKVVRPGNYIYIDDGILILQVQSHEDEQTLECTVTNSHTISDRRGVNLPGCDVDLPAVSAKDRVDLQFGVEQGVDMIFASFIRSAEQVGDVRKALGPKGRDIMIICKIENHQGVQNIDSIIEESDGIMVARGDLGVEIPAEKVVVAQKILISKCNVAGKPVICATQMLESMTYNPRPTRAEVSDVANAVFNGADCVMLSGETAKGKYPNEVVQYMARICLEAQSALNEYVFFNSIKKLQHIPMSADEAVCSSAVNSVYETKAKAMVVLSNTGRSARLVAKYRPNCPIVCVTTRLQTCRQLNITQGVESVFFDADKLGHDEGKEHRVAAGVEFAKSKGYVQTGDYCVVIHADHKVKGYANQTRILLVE
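ATP generated from ADP (0.1 mM) and PEP (0.5 mM) by 0.1 nM LmPK over 1 h at room temperature (pH 7.2 imidazole buffer) was detected by coupled luciferase luminescence. Values were normalized to uninhibited and no-enzyme wells.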
AmpC detergent = blocks E. coli AmpC beta-lactamase in detergent assay; AID 485294; hit rate 0.041% among 370,000; Potency, µM (titrated, usually from 114 µM), inactives show at the highest dose activity change, negative = inhibition, hits mostly inhibitors; AmpC hydrolysis of nitrocefin, absorbance 480 nm, 0.01% Triton;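 further: 0% = no-compound wells and -100% = no-enzyme wells; nearly all actives have a fitted effect of over 25% in size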
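AmpC (5.3 nM in the dispensed reagent) in 20 mM phosphate pH 7.0 with 0.01% (detergent screen) or 0.0001% Triton X-100 was preincubated with compounds for 15 min at room temperature. Nitrocefin was then added from an 800 uM solution, and hydrolysis was followed at 480 nm.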
AmpC inh no detg = inhibitors of E. coli AmpC beta-lactamase without detergent | P00811 | AmpC nitrocefin hydrolysis, absorbance 480 nm, 0.0001% Triton | Potency, µM (top dose mostly 57.1 µM), for inactives: at the top dose activity change, negative = inhibition, actives largely listed as inhibitors | hit rate 0.52% among 330,000 | AID 485341;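 further: plate controls were no compound for no effect and no enzyme for full effect; nearly all actives have a fitted effect of over 20% in size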
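20 mM phosphate pH 7.0 + 0.01% (detergent screen) or 0.0001% Triton X-100; 5.3 nM AmpC reagent; cpd preinc 15 min RT; nitrocefin (800 uM stock) to start; A480 q20 s × 4 min; Activity was normalised to no-enzyme and no-compound control wells.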
Tb PYK inh = T. brucei pyruvate kinase inhibition | Q57TT1 | TbPYK enzyme, Kinase-Glo Plus ATP luminescence, 45 min | Potency, µM (series often up to 76.8 µM), without a hit: at the top dose activity, negative = inhibition, hits mostly inhibitors | hit rate 0.12% among 410,000 | AID 624173; further: nearly all actives have a fitted effect of over 50% in size
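TbPYK + substrate in 50 mM TEA pH 7.2, 100 mM KCl, 10 mM MgCl2, 0.05% BSA, 0.01% Tween-20; cpd pinned; ADP 130 uM final; 45 min RT; Kinase-Glo Plus 10 min; luminescence endpoint.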
RE007 growth inh = less growth of the S. pombe RE007 Vpr strain | hit rate 0.21% among 360,000 | S. pombe RE007 Vpr strain, BacTiter-Glo ATP luminescence, 24 h | Potency, µM (doses to about 92.2 µM), for inactives: top-dose activity change, negative = less growth, usual class: inhibitors; active means well fitted falling curve with a large enough effect; inconclusive means small, poorly fitted or top-dose-only effect; inactive means no such curve, though single readings can be large or run the other way; further: nearly all actives have a fitted effect of over 50% in size
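Fission yeast strain RE007, carrying one chromosomally integrated HIV-1 vpr copy, was seeded at OD 0.01 in PMG+AL medium with 23 nL pinned compound. After 24 h at 30 °C and 99% humidity, viability was read by BacTiter-Glo luminescence.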
The depositor's hits bear a star; ? = inconclusive; nt = no result given; [ ] = remark or other dose. Unless noted, the call rests on the fitted dose curve; in most records, active means well fitted curve in the direction sought with a large enough effect; inconclusive means small, poorly fitted or top-dose-only effect, or another doubt; inactive means no such curve, though single readings can be large; an effect the other way counts as inactive or inconclusive. Unless noted, on the % scale 0 is the no-effect control and ±100 the full control effect; potency means the concentration at half of the fitted maximal effect.

SMILES	Giardia FBPA inh	LmPK inhibitor	AmpC detergent	AmpC inh no detg	Tb PYK inh	RE007 growth inh
CCN(CC)c1ccc(NC(=O)c2cccn2-c2nnc(N3CCCCC3)s2)c(C)c1	nt	nt	5%	nt	-8%[15.4 µM]	nt
O=C(CCN1CCOCC1)c1ccc2c(c1)OCCO2	-17%	0%	?	-13%	6%	13µM*
CN=c1scc(-c2cccs2)n1/N=C/c1ccc(O)c(O)c1O	?	?	4%	?	?	-25%
CCOC(=O)c1c(NS(=O)(=O)Cc2ccccc2)sc2c1CCCC2	11%	12%	-12%	-36%	-2%	-2%
CCN(CC)CCOC(=O)c1ccc(N)cc1Cl	nt	nt	nt	nt	-1%	nt
Cc1cc(C)c(NC(=O)Cn2c(=O)nc(-c3ccccc3)c3cc(Cl)ccc32)c(C)c1	nt	nt	-9%	nt	-5%	nt
CCc1ccc(-n2nc(CO)c(C(=O)NCCCCc3ccccc3)n2)cc1	nt	nt	0%	nt	1%	nt
O=C(Nc1ccc(Cl)cc1Cl)c1cccc(N2C(=O)C=CC2=O)c1	nt	12%	?	-32%	?	1.3µM*
Cc1ccccc1CCN(C(=O)Cn1nnc2ccccc21)C(C(=O)NC(C)(C)C)c1ccsc1 (stereo not drawn)	1%	0%	5%	-17%	3%	10%
Cc1ccn2cc(-c3cc4ccccc4oc3=O)nc2c1	-1%	14µM*	-3%	-15%	-18%	-11%
CCn1c(-c2csc3ccccc23)n[nH]c1=S	1%	10µM*	-10%	-14%	?	8%
Cc1nn2cc(-c3ccc(-c4ccccc4)cc3)nc2s1	1%	-12%	-13%	-18%	-8%	-10%
O=C(NNC(=O)c1cc2ccccc2cc1O)Nc1ccccc1F	5%	4%	-3%	18µM*	-24%	-1%
O=C(CSc1cccc[n+]1[O-])c1cc2ccccc2o1	?	21%	7%	-15%	-12%	8.9µM*
CCOC(=O)c1ccccc1NC(=O)COc1ccccc1-c1nnc(-c2ccccc2)o1	nt	nt	-5%	nt	-9%	nt
CN1C[C@H]2c3ccccc3Oc3ccc(Cl)cc3[C@@H]2C1	nt	nt	nt	nt	5%	nt
Cc1ccc(/C=C2/NC(=O)N(c3ccccc3)C2=O)o1	-30%	1%	-2%	-26%	?	63µM*
Cc1[nH]c2ccc(-c3n[nH]c(=S)n3-c3ccccc3)cc2c1C	13%	?	-7%	-47%	?	6%
COc1ccc(Cn2c(-c3ccc(OC)cc3)n[nH]c2=S)cc1	24%	?	6%	-22%	?	13%
CCCc1cc(C(=O)Nc2ccc(C(C)=O)cc2)no1	-4%	4%	-4%	45µM*	1%	-20%
O=C(CSc1nnc(C2COc3ccccc3O2)o1)NC1CCCCC1 (stereo not drawn)	3%	-2%	-5%	40µM*	-2%	-11%
COc1ccc(NC(=O)CSc2nc3c(c(=O)n2-c2ccccc2OC)SCC3)cc1	-13%	-2%	-11%	35µM*	-1%	3%
CN(C)S(=O)(=O)c1ccc(C(=O)Nc2nnc(-c3ccc4c(c3)CCCC4)o2)cc1	?	-2%	?	2.8µM*	2%	4%
Cc1ccc(Cn2c(C(=O)O)c(CNCc3ccc(OC(C)C)cc3)c3ccc(C)cc32)cc1	nt	nt	2%	nt	0%	nt
Cc1sc2ccc3sccc3c2[n+]1C	-15%	1%	-9%	82%	8.9µM*	2%
Oc1ccc(/C=N/NC(=S)Nc2cccnc2)c(O)c1	-5%	-1%	-13%	-29%	-29%	4%
CCOc1ccc(NC(=O)c2ccccn2)cc1	0%	13µM*	3%	-18%	-12%	?
CC(=O)Nc1ccc(S(=O)(=O)NCc2cccn2Cc2cccc(C)c2)cc1	nt	nt	-1%	nt	-5%	nt

Assay outcomes deposited in PubChem by National Center for Advancing Translational Sciences (NCATS).
